The entries come from a sample that favours hits as a whole.
AmpC no deterg: qHTS Inhibitors of AmpC Beta-Lactamase (assay without detergent). P00811. Potency, µM (top dose mostly 57.1 µM), for the others: at the highest dose activity change, negative = inhibition, hits mostly inhibitors. 330,000 compounds, 0.52% hits. AmpC nitrocefin hydrolysis, absorbance 480 nm, 0.0001% Triton. AID 485341, 2010;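 note: potency is the fitted concentration of half-maximal effect; plate controls were no compound for no effect and no enzyme for full effect; nearly all actives have a fitted effect of over 20% in size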
Target sequence (P00811 whole entry, looked up): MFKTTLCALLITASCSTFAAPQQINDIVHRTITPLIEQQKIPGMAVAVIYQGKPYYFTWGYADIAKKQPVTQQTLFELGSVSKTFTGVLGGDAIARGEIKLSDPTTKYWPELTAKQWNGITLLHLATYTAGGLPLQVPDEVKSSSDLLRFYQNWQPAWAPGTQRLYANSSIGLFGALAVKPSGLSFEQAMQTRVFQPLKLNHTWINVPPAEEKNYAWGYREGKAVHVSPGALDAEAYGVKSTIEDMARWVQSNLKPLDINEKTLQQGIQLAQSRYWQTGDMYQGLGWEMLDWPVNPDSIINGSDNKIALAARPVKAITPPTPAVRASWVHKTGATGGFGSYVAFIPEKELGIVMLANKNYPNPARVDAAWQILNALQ
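20 mM phosphate pH 7.0 + 0.01% (detergent screen) or 0.0001% Triton X-100; 5.3 nM AmpC reagent; cpd preinc 15 min RT; nitrocefin (800 uM stock) to start; A480 q20 s × 4 min; Activity was normalised to no-enzyme and no-compound control wells.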
Cycloheximide cs: Cycloheximide Counterscreen for Small Molecule Inhibitors of Shiga Toxin; max response, %; AID 2314, 2010; cell reporter, cycloheximide protein synthesis inhibition counterscreen; 300,000 compounds, 12% hits; in the data active = max response mostly above about 13%, no sharp cut-off; inactive = mostly below about 14%; note: read at 38.3 µM for the half of the compounds with a filed dose; 0% is about no effect
NS1 function inh: qHTS Assay for Inhibitors of Influenza NS1 Protein Function; 270,000 compounds, 0.4% hits; Potency, µM (top dose mostly 46.1 µM), without a hit: at the highest dose activity, positive = more growth; calls by dose curve; note: potency is the fitted concentration of half-maximal effect; actives are rising curves; nearly all actives have a fitted effect of over 50% in size
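Growth recovery, yeast-based: influenza A NS1 expressed in S. cerevisiae causes slow growth, and suppressors are detected by OD600. The parent strain without NS1 is used as positive control.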
AmpC detergent: qHTS Inhibitors of AmpC Beta-Lactamase (assay with detergent); AmpC hydrolysis of nitrocefin, absorbance 480 nm, 0.01% Triton; Potency, µM (doses to about 114 µM), for inactives: top-dose activity change, negative = inhibition, hits mostly inhibitors; 370,000 compounds, 0.041% hits; AID 485294, 2010;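 note: potency is the fitted concentration of half-maximal effect; 0% = no-compound wells and -100% = no-enzyme wells; nearly all actives have a fitted effect of over 25% in size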
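AmpC (5.3 nM in the dispensed reagent) in 20 mM phosphate pH 7.0 with 0.01% (detergent screen) or 0.0001% Triton X-100 was preincubated with compounds for 15 min at room temperature. Nitrocefin was then added from an 800 uM solution, and hydrolysis was followed at 480 nm.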
Shiga toxin inh: A qHTS for Small Molecule Inhibitors of Shiga Toxin; Vero cells, Shiga toxin protein synthesis inhibition reporter; inhibition, % at 38.7 µM; 290,000 compounds, 9.2% hits; AID 2315, 2010; in the data active = inhibition mostly above about 28%, no sharp cut-off; inactive = mostly below about 43%; note: 0% is about no effect
The depositor's hits bear a star; u = inconclusive; x = no result shown. Unless noted, calls come from the whole dose curve; as a rule, active = well fitted curve in the direction sought with a large enough effect; inconclusive = small, poorly fitted or top-dose-only effect, or another doubt; inactive = no such curve, though single readings can be large; an effect the other way counts as inactive or inconclusive.

SMILES	AmpC no deterg	Cycloheximide cs	NS1 function inh	AmpC detergent	Shiga toxin inh
O=C(NCc1nc2ccccc2[nH]1)c1ccc(Cl)c(S(=O)(=O)N2CCCC2)c1	-7.7%	13.9*	u	u	31.6
CCNC(=S)N/N=C/c1ccc(F)cc1	-36.3%	0.2	x	-1.3%	-9.3
CSc1nsc(SCC(=O)Nc2ccccn2)n1	u	23.1*	-5.5%	-1.7%	41.7*
COc1cccc(-c2nc(Cn3c(=O)cc(C)c4c(C)nn(-c5ccccc5)c43)c(C)o2)c1OC	x	x	x	2.4%	x
O=C(NC1CCCC1)c1cc(-c2ccccc2Cl)on1	-34.6%	43.5*	-29.5%	1.4%	107.0*
Cc1ccc(CNC(=O)c2ccc3c(O)c(S(=O)(=O)c4ccc(Cl)cc4)c(=O)[nH]c3c2)cc1	x	x	x	19.3%	x
CCOC(=O)c1ccccc1NC(=O)COC(=O)C1CCCC1	-13.0%	x	x	-2.3%	x
O=C(CSc1ncnc2nc[nH]c12)c1ccc2ccccc2c1	-20.6%	33.2*	-6.4%	2.9%	41.7*
CCOC(=O)C1CCN(c2c(NCc3ccc(C(=O)O)cc3)c(=O)c2=O)CC1	x	x	-3.6%	x	x
COc1ccc(N=Cc2sc3ccccc3c2Cl)cc1	-29.9%	25.0*	-3.2%	3.0%	13.0
Cc1cccc(N2CCN(C(c3ccc(F)cc3)c3nnc(-c4ccccc4)o3)CC2)c1C (stereo not drawn)	x	x	x	-3.4%	x
COc1ccc(OC)c(C(=O)CSc2nnnn2C)c1	1.4%	4.1	-4.3%	u	17.7
COC(=O)c1cccc(N(CC(=O)NC2CCCCC2)C(=O)CNC(=O)c2cccs2)c1	17.8%	-4.1	-13.2%	-7.0%	-3.8
CC(C)CCNC(=O)Cc1csc(-c2ccccc2)n1	-11.5%	13.0	x	6.0%	26.1
Oc1ccc2ccccc2c1C=Nc1ccc(Cl)cn1	-13.1%	4.4	0.1%	4.4%	6.3
CCOC(=O)N1CCN(C(=O)CSCc2nc(-c3ccccc3C)oc2C)CC1	143.5%	8.8	-15.6%	-2.2%	18.5
COc1ccc(OCCOc2ccccc2[N+](=O)[O-])cc1	-24.0%	38.7*	-0.1%	-18.3%	25.6
C/C(=N/NC(=O)c1cc(C)[nH]n1)c1ccncc1	-8.3%	17.1*	-6.0%	-10.6%	49.0*
Cc1ccc(CNC(=O)CSc2nc3ccsc3c(=O)n2-c2ccc(C(=O)O)cc2)cc1	x	x	x	5.7%	x
COc1cccc(Cn2c(=O)n(Cc3ccco3)c(=O)c3oc4ccccc4c32)c1	x	x	x	2.7%	x
COc1ccc(-c2cc(C(=O)O)nc3ccc4ccccc4c23)cc1OC	2.7%	18.5*	x	10.5%	40.6*
CC(=O)Oc1ccc(Cl)cc1/C=C/c1cc(OC(C)=O)c2ccccc2n1	-37.0%	19.8*	9.3%	u	33.9*
Cc1ccc(C(=O)Cn2ncsc2=N)cc1	-16.7%	52.1*	-36.8%	0.4%	126.7*
COc1cccc(-n2c(SCC(=O)N3CCc4ccccc43)nc3c([nH]c4ccccc43)c2=O)c1	x	x	x	7.9%	x
CCC(=O)Nc1cccc(-c2nc3ccccc3o2)c1	u	16.1*	-33.7%	-7.3%	48.2
SMILES	AmpC no deterg	Cycloheximide cs	NS1 function inh	AmpC detergent	Shiga toxin inh
Cc1onc(-c2ccccc2Cl)c1C(=O)N[C@@H]1C(=O)N2[C@@H]1SC(C)(C)[C@@H]2C(=O)O	0.794µM*	x	x	0.355µM*	x
COc1ccc(CNC(=O)c2ccc(SC)cc2OC)cc1	-21.7%	1.0	-12.1%	u	-8.5
C[C@H]1CN(CCO)CCN1c1ccccc1	x	x	-8.3%	x	x
O=C(CNc1cccc(S(=O)(=O)N2CCOCC2)c1)N1CCc2ccccc21	-1.3%	10.2*	-3.4%	-0.5%	45.1*
Cc1ccc(CNS(=O)(=O)c2cc(C(=O)Nc3cccc(C(F)(F)F)c3)ccc2F)cc1	x	x	x	12.7%	x
CC(C)c1ccc(Nc2nc3c(S(=O)(=O)c4ccc(Br)cc4)nnn3c3ccsc23)cc1	x	x	x	22.7%	x
CC(NC(=O)C(=O)Nc1c2c(nn1-c1ccccc1)CSC2)c1ccccc1 (stereo not drawn)	x	x	x	1.0%	x
CN1CCN(C(=S)NC(=O)c2ccc(C(C)(C)C)cc2)CC1	-20.7%	-1.6	-13.0%	-2.5%	-7.8

Source: PubChem BioAssay (National Center for Advancing Translational Sciences (NCATS))
